Test results published in ChEMBL document CHEMBL3988442, “University of Dundee, Small-Polar-MMV Screening Library” (2021).
Among all 48,000 compounds or so, about 13,000 (27%) showed an effect of 50% or more. Some of the results follow.

tested on: Wolbachia pipientis; assay: Anti-Wolbachia Cell-Based Screen; assay type: functional; design: scale not given: in the data most compounds retested in dose-response had high values; conditions: 5 µM

Row | SMILES | Percent Effect [%]
1 | Cn1ccnc1C1c2nc[nH]c2CCN1Cc1cccnc1 (stereo not drawn) | 3.917
2 | CN(Cc1cccs1)C(=O)CS(=O)(=O)Cc1ccc(Cl)c(Cl)c1 | 0.1099
3 | O=C(NCC1CCCCO1)c1ccc(-c2cccs2)[nH]c1=O (stereo not drawn) | 23.71
4 | NC(=O)CCC1CCCN(c2ccc3ccc(F)cc3n2)C1 (stereo not drawn) | 91.08
5 | CCN1C(=O)CCC12CCN(S(=O)(=O)c1ccc(C#N)cc1)CC2 | 5.403
6 | c1ccc(CCCN2CC[C@H](c3nnc(-c4ccccc4)o3)C2)cc1 | -1.621
7 | CCOC(C)c1nc(COc2nc(C)no2)cs1 (stereo not drawn) | -4.126
8 | COCC(=O)N1CCC2(CC1)CNc1ccc(F)cc12.O=C(O)C(F)(F)F | 7.249
9 | COCCn1cc(NCc2c[nH]nc2-c2ccc(OC)cc2)cn1 | -43.6
10 | CCOCc1ncn2c1CN(S(=O)(=O)c1ccc(F)cc1)CC2 | 3.769
11 | O=C(CCNc1ncccn1)NCc1csc(Br)c1 | 22.34
12 | CC1CCN(S(=O)(=O)N2CCC(Oc3cnccn3)CC2)CC1 | 109.5
13 | COc1ncc(-c2ccc(NC(C)=O)cc2)c(OC)n1 | 97.6
14 | CCC(=O)N1CCCN(C(=O)c2cc(C)cc(Br)c2O)CC1 | 5.319
15 | Cc1nnc([C@H]2C[C@H]3CN(C(=O)Cc4ccc(F)cc4)CC[C@@H]3O2)o1 | -15.1
16 | COc1cc(C)ccc1OCc1nc(C(=O)N2CCCC2)co1 | 0.1288
17 | Cc1cn[nH]c1C1CCCCN1C(=O)CCc1c(C)n[nH]c1C (stereo not drawn) | 119.5
18 | CC(=O)Nc1ccc2nc(CN(C)Cc3noc(C)n3)ccc2c1 | 88.54
19 | Cn1nc(C#N)c2c1CN(C(=O)c1nc[nH]n1)CCC2 | -49.74
20 | CCn1ncc2c1CN(C(=O)c1ccc3c(c1)OCO3)CC2COC (stereo not drawn) | 10.24
21 | CCc1nc(C2CCCN(C(=O)c3cccc4cn[nH]c34)C2)no1 (stereo not drawn) | -7.145
22 | Cc1cc(Cc2ccccc2F)cc(C2CCCNC2)n1 (stereo not drawn) | 100.5

Row | SMILES | Percent Effect [%]
23 | CCN(Cc1ccc2c(c1)OCCO2)S(=O)(=O)N(C)C(C)C | -1.208
24 | CCc1ncncc1C(=O)NCCNS(=O)(=O)c1ccc(C)cc1 | 8.343
25 | CN(Cc1ccc2nsnc2c1)CC1(O)CNCCOC1 (stereo not drawn) | -20.02
26 | CNC(=O)Cc1ccccc1NC(=O)C1CCCC1 | 5.338
27 | CC(C)(C)c1noc(CN2CCN(C(=O)c3cccs3)CC2)n1 | -8.519
28 | CCN(CC)c1nc(O)cc(C(C)n2ncc3ccccc3c2=O)n1 (stereo not drawn) | 150.9
29 | C[C@@H](NC(=O)c1cnccn1)c1c(-c2ccc(Cl)cc2)noc1C(=O)O.Cl | -1.348
30 | COc1cccc(OC)c1-c1ccnc2cc(CC(=O)N(C)C)nn12 | 89.81
31 | CN(C)CCN1CCO[C@H]2CN(C(=O)N(C)C)C[C@H]21.O=C(O)C(F)(F)F.O=C(O)C(F)(F)F | 6.005
32 | CC1CN(C)CCN1C(=O)c1cnn(-c2cccc(Cl)c2)c1 (stereo not drawn) | 91.23
33 | CN1N=C(C(=O)N2CCCC(CCc3c(F)cccc3F)C2)CCC1=O (stereo not drawn) | 7.677
34 | c1cnn(CCNCc2csc(-c3ccsc3)n2)c1 | 8.023
35 | O=C(NCc1nnnn1-c1ccccc1)c1ccc(C2CCCO2)s1 (stereo not drawn) | 107.3
36 | CN(C)CC(=O)N1Cc2cc(-c3cc[nH]n3)ccc2C1c1cnco1 (stereo not drawn) | -12.12
37 | O=C(O)C(F)(F)F.O=C(O)C(F)(F)F.c1ccc(CN2CCc3nnc(CN4CCCCC4)n3CC2)nc1 | -3.311
38 | COc1cccc(CN2C[C@@H](F)[C@@H](OCc3nc4cnccc4[nH]3)C2)c1 | -9.076
39 | CCn1cnnc1C1CCN(C(=O)COc2ccc(Cl)cc2)CC1 | 6.006
40 | CC(OCC(F)(F)F)C(=O)NCCN(C)C (stereo not drawn) | -5.396
41 | Cc1ncc2c(n1)CN(Cc1nnc(-c3occc3C)o1)CC2 | 2.201
42 | Cc1nc[nH]c1C(=O)N1CC[C@@H](NC(=O)c2ccccn2)[C@H](O)C1 | -7.66
43 | O=C(NC1CC1)N1CCn2c(Cn3cccn3)cnc2C1.O=C(O)C(F)(F)F | 5.205
44 | COc1ccc(Cl)cc1CS(=O)(=O)Cc1nc(C2CC2)no1 | 17.46

Row | SMILES | Percent Effect [%]
45 | CCN1C[C@H]2CCN(C(=O)Cc3cccc(OC)c3)CC[C@H]2S1(=O)=O | 109.3
46 | Cc1ccc(-c2cnnc(NCC3(N4CCOCC4)CCCC3)n2)o1 | 10.34
47 | CC(C)N(C(=O)c1csc(-c2ccoc2)n1)C1CCOCC1 | -5.774
48 | CCCc1cc(CNC(=O)Cc2cc(C)no2)on1 | 0.033
49 | CC(NCC1CCN(CCO)CC1)c1ccc(C(F)(F)F)cc1 (stereo not drawn) | 4.315
50 | CN(C)c1nccc(CNC(=O)NC(C)(C)C)n1 | -4.369
51 | CCc1nc(CN2CCCN(C(=O)c3cn[nH]c3CC)CC2)cs1 | 9.391
52 | Cc1ccc(CNC(=O)N2CCCCC2CCNS(C)(=O)=O)cc1 (stereo not drawn) | -22.58
53 | CCNC(=O)NC1CN(CC(=O)NCc2ccccc2C)C[C@@H]1OC (stereo partly drawn) | -0.1158
54 | CS(=O)(=O)CCC(=O)Nc1cnn(-c2ccccc2Cl)c1 | 3.918
55 | CCCc1nnnn1CC(=O)NCc1cccc(C)c1 | 98.23
56 | Cc1ccc(N2CCN(C(=O)C(O)c3cccc(Cl)c3)CC2=O)cc1 (stereo not drawn) | -0.06478
57 | COC(=O)c1cc2c(OC)c(C)c(OC)cc2[nH]1 | 95.02
58 | CCn1ncc2c1C(COC)CN(Cc1ccco1)C2 (stereo not drawn) | 102.5
59 | Cc1ccccc1Oc1ncccc1CNS(C)(=O)=O | -1.022
60 | CC(Sc1nnc(C2CC2)n1CC(N)=O)c1ccc(F)c(Cl)c1 (stereo not drawn) | -2.548
61 | CCc1ccc(C2CCCN2C(=O)Cc2ccc(NC(C)=O)cc2)o1 (stereo not drawn) | -1.143
62 | Cc1cnn(CC2CCN(CC(O)c3ccccc3)CC2)c1 (stereo not drawn) | 3.63
63 | CC(=O)N(CCc1ccccc1)CC(=O)Nc1ccccc1C#N | -7.598
64 | Cc1cccc(N2CCC(N3CCC4(CCCNC4=O)C3)CC2)c1C (stereo not drawn) | 11.3
65 | COc1ccc(C(=O)N2CCOC(Cc3cccc(C(F)(F)F)c3)C2)o1 (stereo not drawn) | -4.741
66 | Cc1ccoc1C(=O)N1CC[C@@H]2CN(C3CCOCC3)CCO[C@@H]2C1.O=C(O)C(F)(F)F | 107.8

Row | SMILES | Percent Effect [%]
67 | N#CC1(NC(=O)c2ccn(-c3ccccc3Cl)n2)CCSC1 (stereo not drawn) | -6.951
68 | CCC(Nc1nc(CCN)nc2ccccc12)c1cc(C)ccn1 (stereo not drawn) | 5.857
69 | CN(Cc1nnc(C2CC2)o1)C1CCN(CCCc2cnn(C)c2)C1 (stereo not drawn) | 3.532
70 | OCC1(O)CCCN(Cc2ccc(-c3cc[nH]n3)s2)CC1 (stereo not drawn) | 3.83
71 | Cc1cc(C)n(Cc2cc(C(=O)N3CCCCC3c3nccs3)n[nH]2)n1 (stereo not drawn) | 94.44
72 | Cc1cn([C@H]2CCNC[C@]2(C)O)c(=O)[nH]c1=O | 91.37
73 | Cc1ccc(CN2C[C@H]3C[C@H](C(=O)NCC4CC4)N(C)[C@H]3C2)o1 | 105.7
74 | Cc1nc(C2CCCN2C(=O)c2cnns2)no1 (stereo not drawn) | -16.56
75 | O=C(NCc1ccccn1)c1nnn(-c2ccc(Br)cc2)n1 | 7.96
76 | O=C(O)C(c1ccc(O)cc1)N1CCC(N2CCSCC2)CC1 (stereo not drawn) | 107.3
77 | COc1ccccc1OCCCN1CCNC1=O | 93.18
78 | Cc1cc(N2CCSCC2)ccc1NC(=O)N(CCO)C1CC1 | -6.894
79 | O=C(c1ncccn1)N1C[C@@H]2COC[C@]2(COCc2cccnc2)C1 | 11.05
80 | Cc1nn(C)cc1-c1cc(C(=O)NCC(C)(C)c2cccc(F)c2)n[nH]1 | 113.6
81 | CCc1cc(C(=O)N2CCc3nc4c(C)csc4c(=O)n3CC2)on1 | 101.2
82 | CCCc1noc(CCC(=O)N2CCCC(n3ccnc3C)C2)n1 (stereo not drawn) | 4.516
83 | O=C(O)C(F)(F)F.O=C1CC(c2ccccc2)C2(CCN(Cc3nccs3)CC2)N1 (stereo not drawn) | 100.6
84 | CCn1ccnc1S(=O)(=O)Cc1c(C)cc(C)c(C(C)=O)c1C | -13.95
85 | O=C(O)[C@@H]1CN(C(=O)Cc2ccccc2Cl)C[C@H]1C1CC1 | 117.2
86 | CCN(Cc1cccc(F)c1)S(=O)(=O)N1CCOCC1 | -36.14
87 | Cc1ccc(CNC(=O)c2c[nH]nc2NC(=O)COCC2CC2)cc1 | -19.21
88 | CCOC1CCN(CC(=O)Nc2oc(C)c3c(C)n[nH]c(=O)c23)CC1 | -5.173

Row | SMILES | Percent Effect [%]
89 | Cc1cc(C(F)(F)F)nc(N2CCN(Cc3nccn3C)CC2)n1 | -22.48
90 | COCCC(=O)N1CC2(CCN(Cc3ccccc3Cl)CC2)C1.O=C(O)C(F)(F)F | 7.796
91 | O=C(Cn1ccnc1)N1C[C@@H]2CC[C@H](Oc3ccccc3)[C@@H]2C1 | -14.9
92 | Cc1noc(CN(C)c2ccccc2)n1 | 0.05791
93 | Cc1ccc2oc(C(=O)N3CCC(C(=O)N4CCCC4)CC3)cc2n1 | -8.823
94 | Cc1nnc2n1CCN(CC(=O)NC(C)c1cc3ccccc3o1)C2 (stereo not drawn) | -0.5236
95 | CN(CC1(CO)CCC1)C(=O)C1CCC(=O)N(Cc2ccc(Cl)cc2)C1 (stereo not drawn) | 0.1062
96 | CNCc1ccc([C@@H]2CN(C(C)=O)C[C@H]2C(N)=O)cc1.Cl | 129.4
97 | O=C(O)CN1CCC2(CCc3ccccc32)CC1 | -5.092
98 | COCc1noc(-c2ccc(N(C)Cc3c(C)n[nH]c3C)nc2)n1 | -8.806
99 | O=C(CSC1=NS(=O)(=O)c2cc(F)ccc2N1)Nc1cccc(Cl)c1 | 1.822
100 | CCCS(=O)(=O)N1Cc2nccn2CC(CN(C)C)C1.O=C(O)C(F)(F)F (stereo not drawn) | -8.912
101 | Cc1cccc(C)c1OCCNC(=O)C[S+]([O-])C1CCCC1 (stereo not drawn) | 0.9364
102 | Cc1cnnn1Cc1nnn2c1CN(Cc1ccccn1)CCC2.O=C(O)C(F)(F)F | -8.238
103 | CCc1nsc(N2CCN(C(=O)c3ccnc(N(C)C)c3)CC2)n1 | -3.339
104 | Cc1cccc(-n2cc(CNc3ncnc4c3CCNCC4)cn2)c1 | 94.66
105 | CC(C)CS(=O)(=O)Nc1ccc([C@H]2OCC(=O)N[C@@H]2CO)cc1 | -5.323
106 | COc1cncc(N2CCN(Cc3ccco3)CC2)n1 | -6.733
107 | O=C(O)C(F)(F)F.c1cc(C2CC2)n2cnc(C3CN(Cc4nccs4)CCO3)c2c1 (stereo not drawn) | 7.631
108 | Cc1ccc(OC2(C(=O)O)CCN(C(=O)c3ccoc3C)CC2)cn1 | -1.307
